Results reported in PubChem BioAssay.
Active and inactive are the calls of the source. Unless noted, no rule for the calls is given here.

What was measured:
[1] = system: XIP peptide (Xip251-270) binding; test: small-molecule binders of XIP peptide, primary screen, biochemical, small-molecule microarray, fluorescence 635/667 nm, 0.1 µg/mL protein (AID 1182); conditions: fluorescent protein binding, 635 nm, higher = more signal, called active from +8 up or from −8 down
XIP peptide (Xip251-270) = test: small-molecule binders of XIP peptide, primary screen, biochemical, small-molecule microarray, fluorescence 635/667 nm, 0.5 µg/mL protein (AID 1183); conditions: small-molecule microarray binding, fluorescence 635 nm; higher = more signal
[2] = Plasmodium falciparum growth inhibition, primary screen, strain 3D7, DAPI fluorescence, 100 nL (AID 1184);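 also: parasites grown inside human red blood cells in medium with human serum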; conditions: P. falciparum 3D7 growth, 3 d, higher = more signal
[3] = molecular target: Homeobox protein Hox-A13 (Mus musculus) (UniProt Q62424); test: inhibitors of HoxA13-DNA binding, primary screen, biochemical, fluorescence polarization, labeled oligonucleotide (AID 1185); conditions: 15 min, higher = more signal, called active from +8 up or from −8 down
Homeobox protein Hox-A13 (Mus musculus), sequence (Q62424 whole entry, looked up): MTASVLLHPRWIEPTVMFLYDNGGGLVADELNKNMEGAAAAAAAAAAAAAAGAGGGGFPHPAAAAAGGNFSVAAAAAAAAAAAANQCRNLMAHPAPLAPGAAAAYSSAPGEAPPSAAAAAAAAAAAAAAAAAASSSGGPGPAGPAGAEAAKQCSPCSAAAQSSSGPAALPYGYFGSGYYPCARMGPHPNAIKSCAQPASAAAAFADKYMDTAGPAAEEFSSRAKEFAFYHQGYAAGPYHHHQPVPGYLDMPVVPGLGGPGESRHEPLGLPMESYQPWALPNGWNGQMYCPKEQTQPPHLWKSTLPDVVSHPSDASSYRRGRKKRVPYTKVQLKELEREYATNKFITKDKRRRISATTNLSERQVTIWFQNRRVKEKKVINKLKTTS

[4] = inhibitors of hydroxyurea-induced Chk1 phosphorylation, primary screen, imaging, HeLa, phospho-Chk1 antibody, percent positive cells (AID 1186); conditions: hydroxyurea-induced phospho-Chk1 immunofluorescence imaging, higher = more signal
[5] = inhibitors of hydroxyurea-induced Chk1 phosphorylation, primary screen, imaging, HeLa, phospho-Chk1 nuclear intensity (AID 1187); conditions: hydroxyurea-induced phospho-Chk1 immunofluorescence imaging, higher = more signal

Compound | composite z-score [1] | composite z-score (XIP peptide (Xip251-270)) | z-score [2] | z-score [3] | z-score [4] | z-score [5]
[N-]=[N+]=NCc1ccccc1[C@H]1OC(c2ccc(OCCCO)cc2)=N[C@@]1(CCS(=O)(=O)c1ccccc1)C(=O)N1CCCCC1 | 0.447 (inactive) | 0.757 | -2.46 | -3.76 (inactive) | -0.0013 (inactive) | -0.0087 (inactive)
CCOC(=O)C[C@H]1[C@H](OC(=O)Cc2ccc3c(c2)OCO3)[C@@H](NC(=O)CC(C)C)c2cc(OCCCO)ccc2N1C(=O)Cc1ccc(OC)cc1 | -0.107 (inactive) | -0.311 | 0.0373 | -3.35 (inactive) | -0.839 (inactive) | -0.401 (inactive)
C=C(C)[C@@H]1CC=C(C(O)C2C=CC3C(=O)N(c4ccccc4)C(=O)C3N2Nc2ccccc2F)CC1 (stereo partly drawn) | 0.301 (inactive) | 0.656 | -0.282 | -1.52 (inactive) | 0.749 (inactive) | 0.372 (inactive)
COc1cc(OC)c(C(O)C2C=CC3C(=O)N(c4ccccc4)C(=O)C3N2Nc2ccccc2)cc1Br (stereo not drawn) | 1.02 (inactive) | 0.577 | 0.0461 | -3.38 (inactive) | -0.754 (inactive) | -0.747 (inactive)
COC(=O)[C@@]1(Cc2ccc(F)cc2)[C@H]2c3cc(C(=O)N4CCCC4)n(CCN4CNCC4=O)c3C[C@H]2CN1C(=O)c1ccccc1 | 0.207 (inactive) | 0.632 | -1.65 | -5.84 (inactive) | 0.191 (inactive) | 0.44 (inactive)
C=CCOC(=O)[C@H]1[C@@H]2C(=O)O[C@@H](c3ccccc3)[C@@H](c3ccccc3)N2[C@@H](c2ccc(OCCOC(=O)[C@@H]3C[C@@H]4C(=O)N[C@@H](CCCCN(C)C)C(=O)N4[C@@H]3c3ccc(O)cc3)cc2)[C@]12C(=O)Nc1ccccc12 | 2.41 (inactive) | 0.878 | 0.0953 | 4.03 (inactive) | -0.768 (inactive) | -0.475 (inactive)
COCCCNC(=O)[C@]1(CCS(=O)(=O)c2ccccc2)N=C(c2ccc(OCCCO)cc2)O[C@@H]1c1ccccc1CN=[N+]=[N-] | 1.51 (inactive) | 0.814 | -2.3 | -3.61 (inactive) | -0.684 (inactive) | -0.618 (inactive)
COCCOC(=O)N1C(=O)[C@@]2(c3ccccc31)[C@H](C(=O)N1CCN(c3ncccn3)CC1)[C@H]1C(=O)O[C@H](c3ccccc3)[C@H](c3ccccc3)N1[C@@H]2c1ccc(O)cc1 | 0.43 (inactive) | 0.854 | -1.55 | -0.883 (inactive) | 0.172 (inactive) | 0.371 (inactive)
C=C(C(=O)CC[C@@H](OC(C)=O)c1ccc(CO)o1)C(C)C | 0.164 (inactive) | 0.656 | -0.14 | -4.08 (inactive) | 0.257 (inactive) | 0.636 (inactive)
N#Cc1ccc(C(O)C2C=CC3C(=O)N(c4ccccc4)C(=O)C3N2Nc2ccccc2)cc1 (stereo not drawn) | 0.294 (inactive) | 0.108 | -0.605 | -1.94 (inactive) | -0.18 (inactive) | -0.383 (inactive)
[N-]=[N+]=Nc1ccccc1C[C@]1(C(N)=O)N=C(c2ccc(OCCCO)cc2)O[C@H]1c1ccccc1N=[N+]=[N-] | 0.635 (inactive) | 0.756 | -2.65 | -5.32 (inactive) | -0.433 (inactive) | -0.683 (inactive)
COc1ccc(CCNC(=O)[C@@]2(Sc3ccc(C)cc3)CC(=O)N(C3Cc4ccccc4C3)[C@@H]2c2ccc(CO)cc2)cc1 | 0.984 (inactive) | 0.703 | -1.89 | 0.563 (inactive) | -0.341 (inactive) | -0.452 (inactive)
C=C(/C(=C/C[C@H](OC(=O)c1ccncc1)c1ccc(CO)o1)c1cc(C(=O)OC)ccc1OC)C(C)C | 0.0474 (inactive) | 0.554 | -0.114 | -5.26 (inactive) | -0.291 (inactive) | -0.218 (inactive)
NCCCCCNC(=O)[C@@H]1C[C@@H]2C(=O)NCC(=O)N2[C@@H]1c1cccc(OCCO)c1 | 0.318 (inactive) | 0.782 | -1.28 | -1.43 (inactive) | 0.518 (inactive) | 0.503 (inactive)
CCOC(=O)c1ccc(NC(=O)O[C@H]2[C@H](OC(=O)Nc3ccc4c(c3)OCO4)[C@@H](OC(=O)Nc3ccc4c(c3)OCO4)[C@@H](OC)O[C@@H]2CO)cc1 | 1.15 (inactive) | 0.894 | -2.42 | -8.16 (active) | -0.301 (inactive) | -0.0975 (inactive)
COC(=O)c1ccc([C@H](NC(=O)c2ccco2)[C@]2(C)C[C@H]2C2CCCCC2)cc1 | -0.235 (inactive) | -0.727 | -0.414 | -2.66 (inactive) | 0.089 (inactive) | -0.229 (inactive)
CC(c1ccccc1)C(O)C1C=CC2C(=O)N(c3ccccc3)C(=O)C2N1Nc1ccc([N+](=O)[O-])cc1 (stereo not drawn) | 0.725 (inactive) | 0.837 | -0.917 | -3.22 (inactive) | 0.433 (inactive) | 0.104 (inactive)

Compound | composite z-score [1] | composite z-score (XIP peptide (Xip251-270)) | z-score [2] | z-score [3] | z-score [4] | z-score [5]
CC1CC/C=C\[C@H]2OC34C=CCN(C(C)C)C(=O)[C@H]3N(CCCCCCO)C(=O)[C@@H]4C2C(=O)O1 (stereo partly drawn) | 0.565 (inactive) | 0.27 | -0.565 | -3.74 (inactive) | -0.108 (inactive) | 0.631 (inactive)
CN1C(=O)C2C=CC(C(O)c3ccccn3)N(N(c3ccccc3)c3ccccc3)C2C1=O (stereo not drawn) | -0.365 (inactive) | 0.891 | -0.215 | -8.63 (active) | 0.46 (inactive) | -0.024 (inactive)
CCOC(=O)c1ccc(NC(=O)O[C@H]2[C@H](OC(=O)Nc3ccc4c(c3)OCO4)[C@H](OC(=O)Nc3ccc4c(c3)OCO4)[C@@H](OC)O[C@@H]2CO)cc1 | 1.4 (inactive) | 0.863 | -2.28 | -6.83 (inactive) | -0.306 (inactive) | 0.101 (inactive)
C=CCC(OC(C)=O)[C@@H]1[C@@H](N(Cc2cc3ccccc3o2)C(=O)Cc2ccc(F)cc2)c2cc(OCCCO)ccc2N1C(=O)c1ccc2ccccc2c1 (stereo partly drawn) | -0.231 (inactive) | -0.271 | 1.15 | -1.95 (inactive) | 0.608 (inactive) | 0.308 (inactive)
C=CCC(OC(C)=O)[C@@H]1[C@@H](N(Cc2ccc(-c3cccc(C(F)(F)F)c3)o2)C(=O)c2ccc(C)cc2)c2cc(OCCCO)ccc2N1C(=O)c1ccc2ccccc2c1 (stereo partly drawn) | 0.579 (inactive) | 0.0901 | -2.6 | -0.683 (inactive) | -0.793 (inactive) | -0.595 (inactive)
C=CCOC(=O)[C@H]1[C@@H]2C(=O)O[C@@H](c3ccccc3)[C@@H](c3ccccc3)N2[C@@H](c2ccc(OCCOC(=O)[C@H]3C[C@H]4C(=O)N[C@@H](CCCCNC(C)=O)C(=O)N4[C@H]3c3ccc(O)cc3)cc2)[C@]12C(=O)Nc1ccccc12 | 2.69 (inactive) | 0.685 | -1.72 | -1.06 (inactive) | 0.203 (inactive) | 0.261 (inactive)
COc1ccc(-c2cc3c(c(CCc4ccccc4)n2)[Si](C(C)C)(C(C)C)OC3)cn1 | -0.406 (inactive) | -0.251 | -0.118 | -2.5 (inactive) | -0.0328 (inactive) | 0.236 (inactive)
COc1cc2c(cc1OC)CN(C(=O)[C@@H]1[C@H]3C(=O)O[C@H](c4ccccc4)[C@H](c4ccccc4)N3[C@H](c3ccc(OCCO)cc3)[C@@]13C(=O)Nc1ccc(C#CC4(O)CCCCCC4)cc13)CC2 | 0.784 (inactive) | 0.684 | -2.06 | 3.75 (inactive) | -0.124 (inactive) | 0.041 (inactive)
CN(C)CCCNC(=O)[C@@]1(c2ccc([N+](=O)[O-])cc2)CC(=O)N(CC23CC4CC(CC(C4)C2)C3)[C@@H]1c1ccc(CO)cc1I | 0.166 (inactive) | 0.86 | -2.16 | 8.34 (active) | -0.449 (inactive) | -0.766 (inactive)
CCOc1cc(C(O)C2C=CC3C(=O)N(c4ccccc4)C(=O)C3N2Nc2ccc(C#N)cc2)ccc1O (stereo not drawn) | 0.186 (inactive) | 0.535 | -0.435 | -4.2 (inactive) | -0.22 (inactive) | -0.0602 (inactive)
C=CCNC(=O)[C@@H]1[C@H]2C(=O)O[C@H](c3ccccc3)[C@H](c3ccccc3)N2[C@H](c2ccc(O)cc2)[C@@]12C(=O)N(C(=O)OCCOC)c1ccc(C#CC3(O)CCCCCC3)cc12 | 0.0275 (inactive) | 0.557 | 0.359 | 0.16 (inactive) | -0.209 (inactive) | -0.468 (inactive)
COc1cc(OC)c(C(O)C2C=CC3C(=O)N(C)C(=O)C3N2NC(=O)OC(C)(C)C)cc1Br (stereo not drawn) | -0.121 (inactive) | 0.759 | -0.107 | -2.6 (inactive) | 0.111 (inactive) | -0.0533 (inactive)
O=C1c2ccccc2[C@](Cc2ccccc2I)(C(=O)NCC(F)(F)F)[C@H](c2ccc(CO)cc2)N1C1CCCCC1 | 0.759 (inactive) | 0.841 | -1.14 | -3.97 (inactive) | -0.68 (inactive) | -0.11 (inactive)
NCCCCCCNC(=O)[C@@H]1C[C@@H]2C(=O)N[C@@H](CCCCN)C(=O)N2[C@@H]1c1cccc(OCCO)c1 | 1.7 (inactive) | 0.832 | 0.139 | -3.22 (inactive) | -0.545 (inactive) | -0.269 (inactive)
O=C1OCCC=C[C@H]2OC34C=CCN(Cn5nnc6ccccc65)C(=O)[C@H]3N(CCCCCCO)C(=O)[C@@H]4C12 (stereo partly drawn) | 1.62 (inactive) | -0.948 | 0.006 | -3.78 (inactive) | -0.667 (inactive) | -0.21 (inactive)
CCCC[C@@H]1C[C@H]1[C@@H](NC(=O)Cc1ccccc1)c1ccc(-c2ccccc2)cc1 | 0.33 (inactive) | -0.135 | -0.456 | -0.559 (inactive) | -0.584 (inactive) | -0.541 (inactive)
